Experimental data: PubChem BioAssay (NCATS)
Values joined by “and” are separate entries in the source; they are usually repeats but may differ in a detail not shown here. Equal entries are not always repeated. Results filed as inconclusive are left out. Entries that show only a call come without a potency. Active and inactive are the calls of the source. Calls follow the shape of the dose curve; as a rule, active = well fitted curve in the direction sought with a large enough effect; inconclusive = small, poorly fitted or top-dose-only effect, or another doubt; inactive = no such curve, though single readings can be large; an effect the other way counts as inactive or inconclusive.

Columns and labels:
[1] = target: Tyrosine-protein kinase Yes (Homo sapiens) (UniProt P07947); experiment: qHTS for small molecule inhibitors of Yes1 kinase: Primary Screen (AID 686947); also: nearly all actives have a fitted effect of over 60% in size; also: potency is read from the fitted curve at half-maximal effect
Outline: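 Yes1 (4 nM) preincubated 20 min with compound, then 60 min room-temperature reaction with 0.1 mM ATP and 0.3 mg/mL poly(E4Y) in pH 7.5 Tris, 10 mM MgCl2. ADP measured by ADP-Glo luminescence, normalised to enzyme/no-enzyme controls.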

[2] = qHTS for small molecule inhibitors of Yes1 kinase: Counter Assay (AID 686950);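 also: no kinase present so only ADP-Glo detection of a fixed ADP amount is tested; luminescence from ADP-Glo reporting ADP in a fixed ATP and ADP mixture; series mostly up to about 77 µM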
Outline: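 Luminescence read-out from ADP-Glo quantifies a fixed ADP amount (0.02 mM ADP with 0.08 mM ATP) after 60 min at room temperature; signal is normalized between DMSO wells with ATP/ADP and with 0.1 mM ATP alone.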

Sequence of Tyrosine-protein kinase Yes (Homo sapiens) (P07947 whole entry, looked up): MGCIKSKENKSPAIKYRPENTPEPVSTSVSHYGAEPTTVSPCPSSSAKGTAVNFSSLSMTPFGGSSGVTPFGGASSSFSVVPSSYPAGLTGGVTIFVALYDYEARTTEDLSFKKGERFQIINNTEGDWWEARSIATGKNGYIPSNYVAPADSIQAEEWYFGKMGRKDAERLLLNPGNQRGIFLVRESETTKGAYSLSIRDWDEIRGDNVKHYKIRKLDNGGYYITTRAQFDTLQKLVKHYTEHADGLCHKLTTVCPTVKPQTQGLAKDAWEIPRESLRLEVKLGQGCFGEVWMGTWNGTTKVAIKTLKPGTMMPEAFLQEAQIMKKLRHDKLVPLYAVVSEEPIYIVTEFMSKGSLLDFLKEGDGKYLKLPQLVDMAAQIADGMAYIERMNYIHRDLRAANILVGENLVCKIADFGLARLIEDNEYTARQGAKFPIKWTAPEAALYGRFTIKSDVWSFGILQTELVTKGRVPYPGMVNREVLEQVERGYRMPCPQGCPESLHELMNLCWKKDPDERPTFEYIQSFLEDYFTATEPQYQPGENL

SMILES	Potency [1]	outcome [2]
CCn1c(-c2nonc2N)nc2ccncc21	inactive	inactive
CCn1c(-c2nonc2N)nc2c(C#CC(C)(C)O)nc(OCCNC)cc21	8.23 µM (active)	inactive
CCNC(=O)OC1CNC(C#Cc2cc3ncnc(Nc4ccc(OCc5cccc(F)c5)c(Cl)c4)c3s2)C1 (configuration not stated)	8.23 µM (active)	inactive
CCCN1CCC(c2ccc(Nc3nc(Nc4cc(F)ccc4C(N)=O)c4cc[nH]c4n3)c(OC)c2)CC1	inactive	inactive
O=C(OC1CNC(C#Cc2cc3ncnc(Nc4ccc5c(cnn5Cc5ccccc5)c4)c3s2)C1)N1CCOCC1 (configuration not stated)	1.04 µM (active)	inactive
Nc1ncnc2occ(-c3ccc(NC(=O)Nc4cccc(C(F)(F)F)c4)cc3)c12	1.64 µM (active)	inactive
COc1cc2ncn(-c3cc(OCCc4ccccc4)c(C(N)=O)s3)c2cc1OC	inactive	inactive
NS(=O)(=O)c1ccc(Nc2cc(-c3ccc(O)c(F)c3)[nH]n2)cc1	5.82 µM (active)	inactive
CC1(C)CC(n2cnc(-c3ccc(F)cc3)c2-c2ccnc(N)n2)CC(C)(C)N1	5.19 µM (active)	inactive
CCn1c(-c2nonc2N)nc2c(N3CCCC3)nccc21	inactive	inactive
COc1cc2ncn(-c3cc(OCc4ccccc4C(F)(F)F)c(C(=O)N(C)C)s3)c2cc1OC	7.33 µM (active)	inactive
COc1cccc(Nc2nccc(-c3cnn4ncccc34)n2)c1	inactive	inactive
COc1cc2ncn(-c3cc(OCc4cccs4)c(C(N)=O)s3)c2cc1OC	1.84 µM (active)	inactive
Cc1cc(-c2ccco2)cc(C)c1C=Cc1cncc(-c2nn[nH]n2)c1	1.04 µM (active)	inactive
NC(=O)c1sc(-n2cnc3cc(C(F)(F)F)ccc32)cc1OCc1ccccc1Br	inactive	inactive
CC(Oc1cc(-n2cnc3ccc(OCC4CCN(C)CC4)cc32)sc1C(N)=O)c1ccccc1Cl (configuration not stated)	1.64 µM (active)	inactive
CS(=O)(=O)Nc1ccc(-c2ccc3c(NC(=O)C4CC4)n[nH]c3c2)cc1	20.7 µM (active)	inactive
CS(=O)(=O)CCNCc1ccc(-c2ccc3ncnc(Nc4ccc(OCc5cccc(C(F)(F)F)c5)cc4)c3c2)o1	6.54 µM (active)	inactive
CC(C)(CO)CNC(=O)c1ccc2[nH]c(O)c(N=Nc3ccc(S(N)(=O)=O)cc3)c2c1	2.32 µM (active)	inactive
COC(=O)Nc1nc2ccc(Oc3ccc(NC(=O)Nc4cccc(C(=O)O)c4)cc3)cc2[nH]1	inactive	inactive
NCc1ccc(-c2nc(-c3ccc(Cl)c(O)c3)c(-c3ccncc3)[nH]2)cc1	0.328 µM (active)	inactive
COc1cc(Nc2nccc(Nc3ccc4c(C)[nH]nc4c3)n2)cc(OC)c1OC	0.0923 µM (active)	inactive
CC(C)=Cc1cccc2[nH]c(O)c(N=Nc3ccc(S(N)(=O)=O)cc3)c12	inactive	inactive
COc1cc2ncnc(Nc3ccc(C)c(O)c3)c2cc1OC	0.164 µM (active)	inactive
Cc1cc(O)cc(C)c1C=Cc1cncc(-c2nn[nH]n2)c1	0.0654 µM (active)	inactive
CCn1c(-c2nonc2N)nc2c(C#CCN)ncc(OCCCN)c21	inactive	inactive

SMILES	Potency [1]	outcome [2]
Fc1ccc(-c2ncn(C3CCNCC3)c2-c2ccnc(Oc3cccc(C(F)(F)F)c3)n2)cc1	inactive	inactive
N#Cc1c(NC(=O)c2ccc(F)cc2)sc2c1CCCC2	inactive	inactive
CS(=O)(=O)CCNCc1ccc(-c2ccc3ncnc(Nc4ccc(OCc5ccccc5)c(Cl)c4)c3c2)o1	0.923 µM (active)	inactive
CN(c1ccc(NC(=O)NCCN2CCOCC2)cc1)c1ccnc(Nc2ccc(CS(C)(=O)=O)cc2)n1	11.6 µM (active)	inactive
COc1cc2ncn(-c3cc(OCc4ccccc4C(F)(F)F)c(C(C)=O)s3)c2cc1OC	inactive	inactive
CS(=O)(=O)c1ccc(Oc2nccc(-c3c(-c4ccc(F)cc4)ncn3C3CCNCC3)n2)cc1	inactive	inactive
Nc1ccc(C#Cc2cncnc2Nc2ccc(OCc3cccc(F)c3)c(Cl)c2)cc1	inactive	inactive
N#Cc1ccc(Oc2nccc(-c3c(-c4ccc(F)cc4)ncn3C3CCNCC3)n2)cc1	inactive	inactive
Cc1nnc(-c2ccc(C)c(-c3ccc(C(=O)NCc4ccc(Cl)cc4)cc3)c2)o1	inactive	inactive
Cc1ccc(NC(=O)c2ccnc(N3CCCC3)c2)cc1-c1ccc(C(=O)NCC2CC2)cc1	inactive	inactive
FC(F)(F)c1cccc(Nc2nccc(-c3cnn4nc(-c5ccccc5)ccc34)n2)c1	14.6 µM (active)	inactive
CCS(=O)(=O)c1ccc(OC)c(Nc2ncc(-c3cccc(C(C)=O)c3)o2)c1	0.292 µM (active)	inactive
CN1CCN(C(=O)c2ccc(NC(=O)Nc3ccc(N(C)c4ccnc(Nc5ccc(CS(C)(=O)=O)cc5)n4)cc3)cc2)CC1	14.6 µM (active)	inactive
O=S1CCN(Cc2ccc(-c3ccc4ncnc(Nc5ccc(OCc6ccccc6)c(Cl)c5)c4c3)o2)CC1	0.368 µM (active)	inactive
FC(F)(F)CNc1nccc(-c2cnn3ncccc23)n1	inactive	inactive
CS(=O)(=O)CCNCc1ccc(-c2ccc3ncnc(Nc4ccc(OCc5ccccc5)c(C(F)(F)F)c4)c3c2)o1	inactive	inactive
COC(=O)c1sc(-n2cnc3cc(OC)c(OC)cc32)cc1OCc1ccccc1C(F)(F)F	0.654 µM (active)	inactive
CCOc1nccc2c1nc(-c1nonc1N)n2CC	inactive	inactive
CC1=C(C(=O)Nc2ccc3[nH]ncc3c2)C(c2ccc(Cl)c(Cl)c2)CC(=O)N1 (configuration not stated)	2.92 µM (active)	inactive
COc1cc2ncn(-c3cc(OC(C)c4ccccc4Cl)c(C(N)=O)s3)c2cc1OC (configuration not stated)	2.92 µM (active) and 733 nM (active)	inactive
CCc1ccc(Oc2nccc(-c3c(-c4ccc(F)cc4)ncn3C3CCNCC3)n2)cc1	inactive	inactive
O=S1CCN(Cc2ccc(-c3ccc4ncnc(Nc5ccc(OCc6ccccc6)c(F)c5)c4c3)o2)CC1	0.463 µM (active)	inactive
COc1ccccc1-c1cc(C=C2C(=O)Nc3ncc(Br)cc32)cc(Br)c1O	0.733 µM (active)	inactive
COc1ccc2c(-c3ccnc(Nc4cccc(OC(F)(F)F)c4)n3)cnn2n1	26 µM (active)	inactive
c1ccc(-c2[nH]ncc2-c2ccnc(-c3ccc(OCCn4ccnc4)cc3)c2)nc1	4.63 µM (active)	inactive
Fc1cccc(COc2ccc(Nc3ncncc3C#Cc3ccccc3)cc2Cl)c1	inactive	inactive

SMILES	Potency [1]	outcome [2]
CNC(=O)c1cncc(C=Cc2ccccc2Cl)c1	8.23 µM (active)	inactive
FC(F)(F)c1ccc(-c2nn3ncccc3c2-c2ccnc(Nc3ccc4c(c3)OCCO4)n2)cc1	2.6 µM (active)	inactive
CS(=O)(=O)CCNCc1coc(-c2ccc3ncnc(Nc4ccc(OCc5ccccc5)cc4)c3c2)c1	1.84 µM (active)	inactive
COc1cc(Nc2nccc(-c3cnn4ncccc34)n2)cc(OC)c1	0.519 µM (active)	inactive
ON=C1CCc2cc(-c3nc(C4CCNCC4)[nH]c3-c3ccncc3)ccc21	inactive	inactive
Cc1ccc2c(-c3ccnc(Nc4cccc(C(F)(F)F)c4)n3)c(-c3ccccc3)nn2n1	0.146 µM (active)	inactive
Nc1nc(-c2cccc(Cl)c2)c(-c2ccc3ncccc3n2)s1	1.16 µM (active)	inactive
CCOc1ccc2c(-c3ccnc(Nc4cccc(C(F)(F)F)c4)n3)cnn2n1	inactive	inactive
COc1cc(C)c(N(C)C(=O)CN(C)C)cc1Nc1nc(Nc2cccc(F)c2C(N)=O)c2cc[nH]c2n1	inactive	inactive
CCn1c(-c2nonc2N)nc2c(C#CC(C)(C)O)nc(OC(CN)c3ccccc3)cc21 (configuration not stated)	0.654 µM (active)	inactive
CS(=O)(=O)CCNCc1cc(-c2cc3c(Nc4ccc(OCc5cccc(F)c5)c(Cl)c4)ncnc3s2)cs1	46.3 µM (active)	inactive
Cc1cc(O)cc(C)c1C=Cc1cncc(C(=O)OC(C)(C)C)c1	0.733 µM (active)	inactive
COc1ccc(Nc2ncc(-c3ccccc3)o2)cc1OC	1.16 µM (active)	inactive
COc1cccc(-n2cnc3c(NN=Cc4ccncc4)ncnc32)c1	0.582 µM (active)	inactive
O=S1CCN(Cc2ccc(-c3ccc4ncnc(Nc5ccc(OCc6cccc(F)c6)c(Cl)c5)c4c3)o2)CC1	2.07 µM (active)	inactive
COc1cc2c(cc1Nc1nc(Nc3cccc(F)c3C(N)=O)c3cc[nH]c3n1)N(C(=O)CN1CCN(C(C)C)CC1)CC2	inactive	inactive
NS(=O)(=O)c1ccc(Nc2cc(-c3cccc(O)c3)[nH]n2)cc1	23.2 µM (active)	inactive
NS(=O)(=O)c1cccc(-c2ccc3c(NC(=O)C4CC4)n[nH]c3c2)c1	4.12 µM (active)	inactive
CCn1c(-c2nonc2N)nc2c(C#CC(C)(C)O)ncc(OCC3CCCN3)c21 (configuration not stated)	26 µM (active)	inactive
CCc1cccc(NC(=O)Nc2ccc(Oc3ccc4nc(NC(=O)OC)[nH]c4c3)cc2)c1	inactive	inactive
CNC(=O)c1sc(-n2cnc3cc(OC)c(OC)cc32)cc1OCc1ccccc1C(F)(F)F	18.4 µM (active)	inactive
N#Cc1ccc2c(-c3ccnc(NC4CC4)n3)c(-c3ccc(F)cc3)nn2c1	26 µM (active)	inactive
Cc1ccc(NC(=O)CC2CC2)cc1-c1ccc(C(=O)NCC2CC2)cc1	inactive	inactive
NS(=O)(=O)c1ccc(N=Nc2c(O)[nH]c3cccc(CCc4ccncc4)c23)cc1	inactive	inactive
